# From PubChem
# Rows were chosen to be rich in hits. Some 1.6% of all compounds tested hit in one or more screens of this group.
# KCNQ2 enhance: enhances the rat KCNQ2 potassium channel | 310,000 tested, 0.54% active | AID 2239 | CHO-K1 KCNQ2, FluxOR thallium flux fluorescence; hits give high values | O88943 | B-score at 10 µM;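 active = fluorescence ratio B-score at least 3 SD of library B-scores, with initial fluorescence B-score within 3 of them, cut at about 5.3 in these data; same plate scores as AID 2156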;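 also: B-score of peak minus minimum over baseline fluorescence ratio after K+ and Tl+ stimulus; positive B-score means potentiation of KCNQ2 with more thallium influx and brighter signal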
# KCNQ2 block: blocks the rat KCNQ2 potassium channel; O88943; CHO-K1 KCNQ2, FluxOR thallium flux, 20 min; hits give low values; B-score at 10 µM; 310,000 tested, 1.1% active; AID 2156;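 active = fluorescence ratio B-score at most minus 3 library SDs, with starting brightness B-score within 2 library SDs, cut at about -5.5 in these data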
# Kir21 confirm: confirmation of mouse Kir2.1 potassium channel inhibitors | shares compounds with KCNQ2 enhance | 2,300 tested, 41% active | Kir2.1-expressing cells, FluxOR thallium flux fluorescence; hits give low values | Tl flux remaining, % of negative control (hits give low values), % at 10 µM | AID 2032;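 active = Primary-screen hit whose thallium flux fell at least 3 control SD below untreated wells in both duplicates, with normal baseline fluorescence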;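 also: 0% = blank wells without stimulus and 100% = stimulated no-compound controls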
# HEK293 Tl flux: counter-screen for Kir2.1 inhibitors: effect in parental HEK293 cells. FluxOR thallium flux fluorescence; 0% = unstimulated blank wells. 2,300 tested, 19% active. shares compounds with KCNQ2 enhance. FluxOR signal as % of negative control (100 = no effect), % at 10 µM;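 active = dye signal at least 3 control SD above or below untreated wells in both duplicates, raw fluorescence within 3, either direction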;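 also: percent is based on the flux ratio of peak minus minimum fluorescence over baseline F0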
# CHO-K1 ctr: counter-screen for KCNQ2 potentiators: effect in parental CHO-K1 cells; shares compounds with KCNQ2 enhance; FluxOR thallium flux fluorescence; zero = vehicle mean+3SD, 100% = vehicle-minus-blank window; activity increase over 3SD of controls, % at 10 µM; 1,200 tested, 43% active; AID 2282;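 active = signal rise of at least 3 SD above the untreated control mean, in both duplicate wells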;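 also: counter screen of KCNQ2 potentiator hits so any rise reflects channel-independent effects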
# KCNQ1 pot spec: human KCNQ1 counter-target activity of KCNQ2 potentiators; shares compounds with KCNQ2 enhance; 1,200 tested, 28% active; activation over 3SD threshold, % at 10 µM; CHO KCNQ1 stable, FluxOR thallium flux fluorescence; beyond 3SD, as % of vehicle-control signal;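 active = fluorescence ratio rise of at least 3 SD of vehicle wells above their mean, in both replicate wells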;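 also: 0% = vehicle mean plus 3 SD and 100% = vehicle minus unstimulated blank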
# Target sequence (P51787 whole entry, looked up): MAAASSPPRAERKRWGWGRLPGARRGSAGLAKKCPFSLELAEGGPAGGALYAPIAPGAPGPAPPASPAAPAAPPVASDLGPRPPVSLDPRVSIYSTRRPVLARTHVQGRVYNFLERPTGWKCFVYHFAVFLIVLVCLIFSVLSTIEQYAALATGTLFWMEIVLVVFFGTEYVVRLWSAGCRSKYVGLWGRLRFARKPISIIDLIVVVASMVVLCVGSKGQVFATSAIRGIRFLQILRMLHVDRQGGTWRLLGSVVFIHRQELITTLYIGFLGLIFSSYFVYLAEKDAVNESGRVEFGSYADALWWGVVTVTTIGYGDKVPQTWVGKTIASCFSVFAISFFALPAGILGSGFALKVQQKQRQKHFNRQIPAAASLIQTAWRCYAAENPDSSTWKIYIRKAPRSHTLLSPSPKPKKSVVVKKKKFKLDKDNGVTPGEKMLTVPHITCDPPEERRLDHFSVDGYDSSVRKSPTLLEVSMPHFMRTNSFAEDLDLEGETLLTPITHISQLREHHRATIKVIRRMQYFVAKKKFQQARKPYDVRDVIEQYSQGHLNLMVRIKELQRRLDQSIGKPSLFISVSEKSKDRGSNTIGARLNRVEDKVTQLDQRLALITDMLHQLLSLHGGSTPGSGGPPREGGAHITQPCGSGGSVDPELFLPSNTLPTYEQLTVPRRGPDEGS
# KCNQ2 pot confirm: confirmation of rat KCNQ2 potassium channel potentiators; shares compounds with KCNQ2 enhance; CHO-KCNQ2 cells, FluxOR thallium flux fluorescence; potentiation, less the hit threshold, % at 10 µM; 1,200 tested, 68% active;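 active = fluorescence ratio rising 3 SD or more over the vehicle control mean in both replicates, plus primary screen hit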;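 also: peak minus minimum thallium fluorescence divided by baseline after K/Tl stimulus; 0% = vehicle mean plus 3 SD and 100% = vehicle minus unstimulated blank difference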
# Kir2-1 sel: selectivity of KCNQ2 potentiators: effect on mouse Kir2.1 | shares compounds with KCNQ2 enhance | HEK293 Kir2.1, FluxOR thallium flux fluorescence | activity over 3SD threshold, % at 10 µM | 1,200 tested, 2% active | AID 2345;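 active = fluorescence ratio rise of at least 3 SD above the vehicle-control mean, seen in both replicates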;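 also: 0% = vehicle mean plus 3 SD and 100% = vehicle minus no-stimulus blank window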
# KCNQ2 W236L pot: potentiates the retigabine-insensitive rat KCNQ2 W236L mutant channel; shares compounds with KCNQ2 enhance; CHO KCNQ2-W236L, automated patch clamp current; current increase over 3SD of negative controls (%), hits give high values, % at 25 µM; 940 tested, 10% active;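 active = current increase at least 3 SD of the untreated controls above them in both duplicate recordings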
# An asterisk follows results filed as active; i = inactive; . = no result shown.
SMILES,KCNQ2 enhance,KCNQ2 block,Kir21 confirm,HEK293 Tl flux,CHO-K1 ctr,KCNQ1 pot spec,KCNQ2 pot confirm,Kir2-1 sel,KCNQ2 W236L pot
Cc1sc2ncnc(SC(C)C(=O)N3c4ccccc4Sc4ccccc43)c2c1C (configuration not stated),.,i,.,.,.,.,.,.,.
CCn1nc(C)c(NC(=O)/C=C/c2cnn(C)c2)c1C,0.49,i,.,.,.,.,.,.,.
CCCc1nnc(SCC(=O)N2CCOCC2)n1Cc1ccco1,0.5,i,.,.,.,.,.,.,.
Cc1cc(C)c(C)c(S(=O)(=O)NCC(=O)Nc2ccccc2F)c1C,.,i,66%*,i,.,.,.,.,.
COc1ccc(NC(=O)c2csc(Cc3ccc(Cl)cc3)n2)cc1,.,i,.,.,.,.,.,.,.
CN(C)CCc1cc2c(c3c1ccc1ccccc13)OCO2,.,i,16%*,i,.,.,.,.,.
CCN(C(=O)Cn1nc(C)c([N+](=O)[O-])c1C)c1c(N)n(Cc2ccccc2)c(=O)[nH]c1=O,.,i,.,.,.,.,.,.,.
COc1ccc(OC)c(Nc2nc(NCc3ccco3)c3ccccc3n2)c1,.,i,.,.,.,.,.,.,.
S=C(NCc1ccc2c(c1)OCO2)NC1CCN(Cc2ccccc2)CC1,1,i,40%*,126%*,.,.,.,.,.
CCCCNC(=O)c1onc(CSc2ccc(Cl)cc2)c1C(=O)O,.,i,.,.,.,.,.,.,.
Cc1nn(-c2ccccc2Cl)c(Cl)c1/C=N/Nc1cccc(C(=O)O)c1,5.2,i,.,.,.,.,.,.,.
CCOC(=O)c1cnc(-c2ccccc2)nc1Oc1ccc(OC)cc1,1,i,.,.,.,.,.,.,.
COc1ccc(CCN(C)C(=O)c2oc3ccccc3c2C)cc1OC,0.42,i,38%*,i,.,.,.,.,.
Cc1ccc(SCc2c(C#N)c3ccccc3n2C)cc1,.,i,i,i,.,.,.,.,.
CC(C)c1ccc(COc2ccc(C(=O)N3CCOCC3)cc2)cc1,.,i,.,.,.,.,.,.,.
Cc1cccc(Nc2nc(N)nc(CCl)n2)c1,1.7,i,.,.,.,.,.,.,.
O=C(NC1CCN(Cc2ccccc2)CC1)c1ccccc1OCc1ccccc1Cl,.,i,73%*,i,.,.,.,.,.
CCOC(=O)c1c(NC(=S)Nc2ccc(OC)cc2)sc2c1CCC2,.,i,.,.,.,.,.,.,.
CC(C)Cc1csc(NC(=O)c2ccc(Br)cc2)c1C(=O)O,6.1*,i,i,126%*,6.1*,16*,18*,-28,i
Cc1ccc(NC(=S)NCCc2c[nH]c3ccccc23)c(C)c1,.,i,76%*,i,.,.,.,.,.
Cc1cc(N2CCN(C)CC2)nc2ccc(NC(=O)CCC3CCCC3)cc12,2,i,.,.,.,.,.,.,.
C=CCN(C(=O)CCC(=O)Nc1cc(C)on1)C(C(=O)NC(C)(C)C)c1cccc(OC)c1OC (configuration not stated),0.21,i,.,.,.,.,.,.,.
O=C(CSc1ccccc1C(=O)O)c1ccc(Cl)cc1,1,i,.,.,.,.,.,.,.
COc1cc(OC)cc(C(=O)NC(=S)Nc2cc3oc4ccccc4c3cc2OC)c1,0.13,i,.,.,.,.,.,.,.
COc1ccc(NC(=O)C(=O)NNC(=O)c2cccs2)c(OC)c1,8.6*,i,i,240%*,-4,19*,6.9*,-46,i
Cc1ccc(C(=O)Nc2ccccc2-c2ccccc2)cc1[N+](=O)[O-],.,i,.,.,.,.,.,.,.
Cc1ccc(N=C2SCCCN2C(=O)c2ccco2)cc1Cl,.,i,.,.,.,.,.,.,.
